Source: PubChem (National Center for Advancing Translational Sciences (NCATS))
Shown are actives, neighbours in structure and some others; about 3.2% of the full set was active somewhere.
HEK293 tox = cytotoxicity counter-screen for GLP-1 receptor inverse agonists; Potency, µM (series often up to 38.3 µM), usual class: inhibitors; 410,000 tested, 0.13% active; HEK293 cAMP-luciferase reporter cells, luminescence, 24 h; AID 624418;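 note: loss of luciferase light is scored as toxicity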
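Quantitative HTS format, 1536 wells, 200 cells/uL seeded. Compounds: 23 nL, 24 h, 37 °C. Detection: luciferase reagent, luminescence at 12 min RT; decreased signal taken as cytotoxic.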
GLP1R inv ag = inverse agonists of human GLP-1 receptor; P43220; HEK293 GLP-1R CRE-luciferase, luminescence, 24 h; GLP-1R form is constitutively active; Potency, µM (top dose mostly 38.3 µM), usual class: inhibitors; 410,000 tested, 1.6% active; AID 624417; note: nearly all actives have a fitted effect of over 55% in size
Target sequence (P43220 whole entry, looked up): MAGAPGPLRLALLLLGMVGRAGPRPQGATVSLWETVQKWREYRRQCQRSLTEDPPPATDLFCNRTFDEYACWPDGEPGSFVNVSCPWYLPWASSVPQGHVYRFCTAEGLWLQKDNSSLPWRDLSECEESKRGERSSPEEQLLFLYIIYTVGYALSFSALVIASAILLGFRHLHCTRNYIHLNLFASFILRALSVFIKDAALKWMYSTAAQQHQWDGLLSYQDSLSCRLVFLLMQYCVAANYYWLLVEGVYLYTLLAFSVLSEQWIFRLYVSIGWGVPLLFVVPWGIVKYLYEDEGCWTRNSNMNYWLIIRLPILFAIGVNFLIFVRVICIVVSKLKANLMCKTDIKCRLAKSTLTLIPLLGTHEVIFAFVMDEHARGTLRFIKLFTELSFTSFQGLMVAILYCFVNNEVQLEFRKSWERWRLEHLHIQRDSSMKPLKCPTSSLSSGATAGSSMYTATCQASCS
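HEK293 cells stably co-expressing a cAMP-responsive luciferase reporter and constitutively active GLP-1R were seeded, incubated 12 h, then exposed to compounds for 24 h at 37 C. Luminescence was read 12 min after detection reagent; inverse agonists lower signal.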
GLP-1R agonist = activates the human GLP-1 receptor; P43220; HEK293 GLP-1R CRE-luciferase, luminescence, 4-6 h; cells express a hypersensitive GLP-1R form; Potency, µM (top dose mostly 45.6 µM), actives largely listed as activators; 380,000 tested, 0.007% active; AID 624172
ClpP mod = qHTS Assay for Activators of ClpP; purified B. subtilis ClpP, FRET peptide cleavage, 20 min; Potency, µM (titrated, usually from 57.5 µM); 340,000 tested, 1.9% active; active = well fitted falling curve with a large enough effect; inconclusive = small, poorly fitted or top-dose-only effect; inactive = no such curve, though single readings can be large or run the other way; note: the source files actives as falling curves though it sought activators and does not explain the sign; nearly all actives have a fitted effect of over 65% in size
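FRET quenching reversal measured ClpP activation: 10 microg/mL B. subtilis ClpP at pH 8 with the FRET-FV decapeptide, read at 430 nm after 320 nm excitation. The 20-min minus 0-min signal was scaled between DMSO/no-enzyme wells and ADEP (5.8 microM final).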
Large screens that a line does not name were inactive. Unless noted, calls come from the whole dose curve; as a rule, active = well fitted curve in the direction sought with a large enough effect; inconclusive = small, poorly fitted or top-dose-only effect, or another doubt; inactive = no such curve, though single readings can be large; an effect the other way counts as inactive or inconclusive.

COc1ccc(C(=O)O/N=C(\N)Cc2ccc(Cl)c(Cl)c2)cc1OC	HEK293 tox 5.62µM, GLP1R inv ag inconclusive
Cc1ccc(-c2cc(C(=O)N(Cc3ccc(C(C)(C)C)cc3)Cc3ccco3)no2)cc1	GLP1R inv ag inconclusive (no result: GLP-1R agonist)
Cc1cc(/C=N\NC(=O)COc2cccc3cccnc23)c(C)n1-c1ccccc1	none
CC(=O)Nc1ccc2c(c1)[nH]c(=O)c1ccccc12	ClpP mod 32µM
CCCCC(=O)NCCc1cc2ccc(OC)cc2[nH]c1=O	ClpP mod 25µM
COc1cc2c(NC3CCN(C)CC3)nc(N3CCCCC3)nc2cc1OCCOCCN(C)C	none (no result: HEK293 tox, GLP1R inv ag, GLP-1R agonist)
COc1ccc(Nc2nc3c(S(=O)(=O)c4ccccc4)nnn3c3ccc(Cl)cc23)c(OC)c1	none (no result: GLP-1R agonist)
CCCCOc1nnc(-c2ccc(OCC)cc2)c2ccccc12	none (no result: GLP-1R agonist)
CCCCn1nc(NC(=O)CCC)c2cc3cc(OC)ccc3nc21	GLP1R inv ag inconclusive, ClpP mod 32µM
Cc1ccnc(NC(=O)c2cc(S(=O)(=O)N3CCCCC3)ccc2Cl)c1	GLP1R inv ag inconclusive, ClpP mod 22.4µM
Cc1cccc(NC(=O)c2ccc(Cl)c(S(=O)(=O)N3CCCC3)c2)n1	none
O=c1c(Cc2ccc(F)cc2)c(O)ccn1Cc1cccc(Cl)c1	GLP1R inv ag 7.9µM
Cc1cccc(C)c1NC(=O)CN(C)C(=O)c1ccccc1Cc1ccccc1	GLP1R inv ag inconclusive
CCOc1ccc(Oc2ccc(Cl)cc2NC(=O)C2=COCCO2)cc1	GLP1R inv ag 10µM
CCC1CCc2sc(C(=O)N(C)CC(=O)Nc3ccc(OC)cc3)cc2C1 (stereo not drawn)	GLP1R inv ag 10µM
CN(c1cccc(NC(=O)CN(c2cccc(Cl)c2)S(=O)(=O)c2ccc(Cl)cc2)c1)S(C)(=O)=O	GLP1R inv ag 7.9µM
CCC(=O)N1CCN(c2ccccc2NC(=S)NC(=O)c2cccc([N+](=O)[O-])c2)CC1	GLP1R inv ag inconclusive (no result: ClpP mod)
CCc1ccc2oc(=O)cc(CN(C)Cc3ccccc3)c2c1	GLP1R inv ag inconclusive, ClpP mod 16µM
CNc1ncnc2c1ncn2[C@H]1CN(Cc2cccc3ccccc23)C[C@@H](CO)O1	none
O=C(NCc1cccc(Cl)c1)c1cc(COc2ccc3ncccc3c2)on1	GLP1R inv ag 10µM (no result: ClpP mod)
COCCCNC(=S)N1CCC(C(=O)c2ccc(Cl)cc2)CC1	GLP1R inv ag 5.62µM
O=C(c1c[nH]c2ccc(S(=O)(=O)N3CCC4(CC3)OCCO4)cc2c1=O)N1CCOCC1	ClpP mod 16µM
CCOc1ccc(CN2C(=O)c3ccccc3Sc3ccc(C(=O)NCCCN4CCOCC4)cc32)cc1	HEK293 tox inconclusive, GLP1R inv ag 13µM
Cc1ccccc1C(=O)NC(=S)N(C)C1CCCCC1	HEK293 tox inconclusive, GLP1R inv ag inconclusive
COc1ccccc1C(=O)Nc1ccc(S(=O)(=O)Nc2nc(C)cc(C)n2)cc1	none (no result: GLP-1R agonist)
COc1cc(OC)cc(C(=O)NC2CCCN(Cc3ccc(Cl)cc3)C2)c1 (stereo not drawn)	GLP1R inv ag 11µM
COc1ccc(-c2cc(C)no2)cc1S(=O)(=O)N1CCCN(Cc2ccccc2Cl)C1	GLP1R inv ag 8.9µM
CCc1nn(CCCC(=O)N2CCN(c3cccc(OC)c3)CC2)c(=O)c2cc3occc3n12	none (no result: GLP-1R agonist)
CCCOc1ccc(N2C(=O)CC(N(CCc3ccc(OC)c(OC)c3)C(=S)Nc3ccccc3)C2=O)cc1 (stereo not drawn)	GLP1R inv ag 5.62µM
CN1CCN(CCCNC(=O)c2ccc(/C=C3\Sc4ccccc4N(Cc4ccc(F)cc4)C3=O)cc2)CC1	GLP1R inv ag 10µM
CC(C)c1nnc(NC(=O)C2CCN(C(=O)Nc3ccc(Cl)cc3)CC2)s1	GLP1R inv ag 4µM (no result: ClpP mod)
Cc1ccc(-c2cc(C(=O)N3CCCC3)no2)cc1	GLP1R inv ag 4µM
CC(C)(C)OC(=O)N(CCc1ccccc1)Cc1ccc(OCc2cccc(NC(=O)C3CC3)c2)cc1	GLP1R inv ag 7.94µM
Cc1ccnc(NC(=O)c2ccc(OCC3CCCO3)cc2)c1 (stereo not drawn)	GLP1R inv ag 5.6µM (no result: ClpP mod)
CN(C1CCCCC1)S(=O)(=O)c1ccc2c(c1)c(=O)c(C(=O)N1CCN(c3ccc(F)cc3)CC1)cn2C	none (no result: GLP-1R agonist)
CCOc1ccccc1CNC(=O)CN1C(=O)c2cccnc2Oc2ccc(Cl)cc21	GLP1R inv ag inconclusive (no result: GLP-1R agonist)
